How the values were obtained:
Assay in all cases: PBM binding z-score (relative to random genomic background probes); higher = stronger binding; sequences stand for … in GC…GCGATTGACAGCGTAGAATGAAGG
[1] = test system: FXR:RXRa (NR concentration 270 nM, RXRa partner concentration 90 nM)
Outline: (§1)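 Each nuclear receptor dimer, without ligand, was incubated for 1 h on custom Agilent 4×180K protein-binding microarrays. Binding was detected with antibodies against each partner (one per run), and scanned fluorescence was regression-normalized. The binding z-scores are referenced to random human genomic background probes.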

[2] = test system: LXRa:RXRa (NR concentration 270 nM, RXRa partner concentration 90 nM)
Outline: as §1

[3] = test system: LXRa homodimer (NR concentration 270 nM)
Outline: as §1

[4] = test system: LXRb:RXRa (NR concentration 270 nM, RXRa partner concentration 90 nM)
Outline: as §1

[5] = test system: LXRb homodimer (NR concentration 270 nM)
Outline: as §1

[6] = test system: PPARa:RXRa (NR concentration 270 nM, RXRa partner concentration 90 nM)
Outline: as §1

[7] = test system: PPARg:RXRa (NR concentration 180 nM, RXRa partner concentration 90 nM)
Outline: as §1

[8] = test system: PPARg:RXRa 270nM:90nM, anti-RXR (NR concentration 270 nM, RXRa partner concentration 90 nM)
Outline: as §1

[9] = test system: PPARg:RXRa 30nM:10nM, anti-RXR (NR concentration 30 nM, RXRa partner concentration 10 nM)
Outline: as §1

[10] = test system: PPARg:RXRa 90nM:30nM, anti-RXR (NR concentration 90 nM, RXRa partner concentration 30 nM)
Outline: as §1

Sequence	PBM binding z-score [1]	PBM binding z-score [2]	PBM binding z-score [3]	PBM binding z-score [4]	PBM binding z-score [5]	PBM binding z-score [6]	PBM binding z-score [7]	PBM binding z-score [8]	PBM binding z-score [9]	PBM binding z-score [10]
CAAACTAGGTCAAGGTCCAAGTCGGTTTGTGCCA	3.75	2.44	0.225	1.55	-0.00943	5.05	8.9	7.5	6.37	7.89
TCGAGTAGGTTAGGGGCATTCATAATGGCGTCGA	0.0373	0.369	0.0659	0.931	-0.211	1.4	1.06	2.19	1.35	1.98
CCTATTAGTTCACCATAAGGGCAACCGAAGCTCG	1.35	2.07	0.985	1.29	0.844	1.67	0.515	0.652	-0.043	0.491
ATCTCTGGGTAACAAGTTCAGTGAAAGAGAGGAC	0.503	0.668	0.353	0.819	0.98	1.7	1.62	1.83	0.953	1.5
GCATATAGGTAATACCAGGTGAAAGTCCGATTGT	0.107	2.05	0.172	0.185	-0.363	1.26	1.13	1.19	0.303	0.881
CCGACTGGGGCAAGGGTTACCATACTCAGTACGA	0.0555	0.199	-0.283	0.579	-0.86	3.84	8.6	7.56	6.82	7.87
TCTCTTAGTTGATTAGGGCAACCGAAACAGCGGA	0.698	0.799	0.13	0.868	1.26	1.22	0.00699	2.24	3.88	3.1
CCTACTGGGTCATCAGGTCATTGATATCAACGTT	4.46	3.76	2.34	3.19	-0.201	4.86	7.61	6.52	4.45	5.99
TCGAGTAGGTTAGTCGGGGCATCCAGCCAACATA	0.256	0.187	-0.411	0.296	-1.13	0.822	-0.0152	0.685	0.993	0.766
TCTAGTTGGTCACGGAGGTCACTCACGACGGGTA	2.52	2.98	1.91	2.84	0.542	3.15	2.52	3.55	3.29	3.24
CCTGCTGGGTCATGGTCAGCTAATCTACAGTATG	2.47	1.59	-0.658	1.42	-0.697	3.32	1.97	2.53	0.317	1.69
CCTTGGAGGACAGAAGGTCAGAGCTGTCCGCTTT	1.46	1.83	0.306	1.23	-0.609	2.23	0.715	2.34	0.178	1.81
CTCGAAAGGTCGGTTGAGGTGTGTATACGGATAA	1.83	1.28	-0.285	1.05	0.0615	2.13	0.162	0.619	-0.0568	0.492
CCTCGGAGGACAACAGGAGGTCAGAGGTGCCAGA	1.07	1.95	2.19	1.34	-0.628	2.04	1.1	1.57	-0.13	0.94
GCTTGTAGATCAAGGTTAACAAAGACTAAGCTAA	0.151	1.17	-0.222	0.96	-0.488	1.91	2.04	3.12	0.936	2.61
CAAACTCGGTCAAGGTCAAAGTCGGTTTGTGCCA	5.73	5.09	3.66	3.81	1.02	4.81	4.76	4.8	2.42	3.93
GCATATAGGAAATACAAGGTGAAAGTCCGATTGT	-0.0334	-0.148	-0.095	0.0762	-0.434	0.727	0.752	0.734	-0.0341	0.81
CTCGAAAGGTTGTGCTCAGGTGAGTATACCAAAC	0.895	0.617	-0.192	0.714	-0.313	1.04	-0.0653	0.312	-0.567	0.171
ATCTCTAGGAAAAAGTTCAGTGAATCCCGAGGAT	0.0166	0.275	0.466	0.0384	0.735	0.653	1.18	3.25	1.41	2.47
CGTACAAGGTCAGCAGGTCAGTGAAAGCGACGTG	6.31	4.3	0.745	3.29	-0.00943	5.32	5.54	5.17	1.99	3.64
TCGAGGAGGTTAGGGGCATTCAGAATGGCGTCGA	1.12	0.91	-0.0426	1.71	0.134	1.94	0.354	1.08	1.19	1.09
CGTCCAAGGTCATAGGAGGTCAGGGAAGACAGAT	7.91	7.63	5.15	6.25	0.687	6.17	6.03	5.99	2.83	4.83
CCTACTGGGCCTTCAGGTCATTGATATCAACGTT	1.24	0.751	0.919	1.3	-0.3	1.93	0.682	1.85	0.024	1.09
CGTCCAAGGACAAGGTCAGTGAAAGAGACTCGAA	1.56	1.45	-0.433	1.46	-0.506	2.39	0.883	1.23	-0.0239	0.648

From the supplement of paper PMC6555819
